Compounds without any hit were thinned out: in the full panel of roughly 83,000, 20% have a hit.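 48-hour exposure, single concentration, 96-well plates; percent growth endpoint where 0 means no net growth. Active: below 10.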 The source made the active and inactive calls.
Columns and labels:
Experiment in all cases: NCI-60 one-dose screen, 48 h (100 = growth as untreated, 0 = no growth, -100 = all killed)
Conditions in all cases: 10 µM unless noted
BT-549 breast = test system: BT-549 breast
MDA-MB-435 melanoma = test system: MDA-MB-435 melanoma
SW-620 colon = test system: SW-620 colon
MCF7 breast = test system: MCF7 breast
HCT-116 colon = test system: HCT-116 colon
HCC-2998 colon = test system: HCC-2998 colon
KM12 colon = test system: KM12 colon

Measured: growth

CCOC(=O)c1c2c(c(C)n1Cc1ccc(OC)cc1)-c1nc(N)ncc1CC2
inactive: BT-549 breast 119% | MDA-MB-435 melanoma 110% | SW-620 colon 100% | MCF7 breast 106% | HCT-116 colon 94.8% | HCC-2998 colon 80.3% | KM12 colon 109%

CSc1nnc(C2=CC(=O)c3ccccc3C2=O)n1-c1ccccc1
inactive: BT-549 breast 92.9% | MDA-MB-435 melanoma 96.7% | SW-620 colon 92.1% | MCF7 breast 94.5% | HCT-116 colon 73.8% | HCC-2998 colon 85% | KM12 colon 61.5%

Cc1cc(CC(=O)O)n(C)c1C(=O)c1ccc(Cl)cc1
inactive: BT-549 breast 101% | MDA-MB-435 melanoma 106% | SW-620 colon 103% | MCF7 breast 120% | HCT-116 colon 102% | HCC-2998 colon 108% | KM12 colon 105%

Clc1ccc2nc(Cl)c3ccccc3c2c1
inactive: BT-549 breast 89.6% | MDA-MB-435 melanoma 50.3% | SW-620 colon 78.3% | MCF7 breast 89.7% | HCT-116 colon 19.4% | HCC-2998 colon 89.3% | KM12 colon 55.7%

Cc1ccccc1NC(=O)c1cc2ccccc2cc1O
active: BT-549 breast -0.275%
inactive: MDA-MB-435 melanoma 28.6% | SW-620 colon 47.2% | MCF7 breast 80.5% | HCT-116 colon 30.3% | HCC-2998 colon 81.5% | KM12 colon 23.4%

COc1ccc(/C=C2\COc3ccc(O)c(O)c3C2=O)cc1OC
active: MDA-MB-435 melanoma -0.882% | SW-620 colon 4.03% | HCT-116 colon -24.8%
inactive: BT-549 breast 29.4% | MCF7 breast 13% | HCC-2998 colon 46.1% | KM12 colon 10.4%

COC(=O)[C@]1(CCSC)N[C@H](c2cn(-c3ccccc3)nc2C)[C@@H]2C(=O)N(c3ccc(C)cc3)C(=O)[C@@H]21
inactive: BT-549 breast 82.8% | MDA-MB-435 melanoma 105% | SW-620 colon 106% | MCF7 breast 102% | HCT-116 colon 92.5% | HCC-2998 colon 96.4% | KM12 colon 104%

O=C1/C(=C/c2ccc3cccc(Cl)c3n2)SC(=S)N1CCc1ccc(O)cc1
inactive: BT-549 breast 95.2% | MDA-MB-435 melanoma 85.5% | SW-620 colon 95% | MCF7 breast 86.3% | HCT-116 colon 99.2% | HCC-2998 colon 118% | KM12 colon 84.8%

COc1ccc(CCN2CCCN3C2=Nc2ccccc2S3(=O)=O)cc1
inactive: BT-549 breast 50.2% | SW-620 colon 28% | MCF7 breast 19.3% | HCT-116 colon 17.4% | HCC-2998 colon 21.7% | KM12 colon 25.8%
active: MDA-MB-435 melanoma -5.64%

CCC(CC)NCCCCCNc1cc(OC)cc2cccnc12
inactive: BT-549 breast 88% | MDA-MB-435 melanoma 107% | SW-620 colon 95.4% | MCF7 breast 58.4% | HCT-116 colon 90.5% | HCC-2998 colon 117% | KM12 colon 98.6%

O=NC1CC=CCC1c1ccccc1 (stereo not given)
inactive: BT-549 breast 105% | MDA-MB-435 melanoma 112% | SW-620 colon 105% | MCF7 breast 108% | HCT-116 colon 95.6% | HCC-2998 colon 104% | KM12 colon 112%

CCn1c2ccccc2c2ccc(C(C)=O)cc21
inactive: BT-549 breast 96.9% | MDA-MB-435 melanoma 104% | SW-620 colon 114% | MCF7 breast 102% | HCT-116 colon 105% | HCC-2998 colon 108% | KM12 colon 115%

COc1ccc(C2=NN(C(=O)c3cc(OC)c(OC)c(OC)c3)C(c3ccc(C#N)cc3)C2)cc1OC (stereo not given)
active: MDA-MB-435 melanoma -40.4%
inactive: BT-549 breast 28.6% | SW-620 colon 16.1% | MCF7 breast 27% | HCT-116 colon 13.6% | HCC-2998 colon 35.2% | KM12 colon 15.1%

C=C(C[C@@](O)(C(=O)Oc1ccccc1)C(=O)C1CCCCC1)c1ccccc1
inactive: BT-549 breast 105% | MDA-MB-435 melanoma 102% | SW-620 colon 107% | MCF7 breast 100% | HCT-116 colon 92.7% | HCC-2998 colon 105% | KM12 colon 105%

COc1ccc(-n2nc3c(c2-c2ccc(OC)c(OC)c2)-c2oncc2CC3)cc1
inactive: BT-549 breast 77.5% | MDA-MB-435 melanoma 78.6% | SW-620 colon 99% | MCF7 breast 80.8% | HCT-116 colon 87.9% | HCC-2998 colon 104% | KM12 colon 77.7%

Cc1nn(-c2ccccc2)c2nc(Cl)c(/C=C/C(=O)c3ccccc3)c(-c3ccccc3)c12
inactive: BT-549 breast 87.9% | MDA-MB-435 melanoma 103% | SW-620 colon 112% | MCF7 breast 96.1% | HCT-116 colon 95.5% | HCC-2998 colon 103% | KM12 colon 106%

COc1ccc(-c2cn(-c3ccccc3)c(-c3ccccc3)n2)cc1OC
inactive: BT-549 breast 15% | MDA-MB-435 melanoma 35.7% | MCF7 breast 19.1% | HCT-116 colon 20.3% | HCC-2998 colon 58.8%
active: SW-620 colon 5.69% | KM12 colon -3.88%

COc1cccc(C2C(C#N)=C(N)Oc3cc(OC)ccc32)c1 (stereo not given)
active: MDA-MB-435 melanoma -47.7% | HCT-116 colon 7.04% | HCC-2998 colon 0.0782% | KM12 colon 4.36%
inactive: BT-549 breast 15.8% | SW-620 colon 26% | MCF7 breast 17.1%

Cc1cc2c(cc1C)Nc1sc(NC(=O)CN3CCN(C)CC3)nc1C(=O)N2
inactive: BT-549 breast 109% | MDA-MB-435 melanoma 111% | SW-620 colon 116% | MCF7 breast 97.5% | HCT-116 colon 101% | HCC-2998 colon 101% | KM12 colon 102%

CCC(C)CC(C)C(=O)c1c(O)ccn(O)c1=O (stereo not given)
inactive: BT-549 breast 35.6% | MDA-MB-435 melanoma 46.8% | SW-620 colon 25% | MCF7 breast 18.9% | HCT-116 colon 22.7% | HCC-2998 colon 89.7% | KM12 colon 34.2%

C=C1c2c(C)nn(-c3ccc(C#CCOC4OC(CO)C(O)C(O)C4O)cc3)c2N(C)C23C[C@H]1C1(C)c4c(C)nn(-c5ccc(C#CCOC6OC(CO)C(O)C(O)C6O)cc5)c4N(C)C(C)(C[C@H]12)C3 (stereo not given in full)
active: BT-549 breast 3.47% | MDA-MB-435 melanoma 0.0883% | MCF7 breast -0.735% | HCT-116 colon 0.942% | HCC-2998 colon -3.04% | KM12 colon -23.3%
inactive: SW-620 colon 11.6%

COc1ccc(C2=NNC(c3cc(Cc4ccc(O)c(C5CC(c6ccc(OC)cc6)=NN5)c4)ccc3O)C2)cc1 (stereo not given)
inactive: BT-549 breast 58.1% | MDA-MB-435 melanoma 12.1% | SW-620 colon 30.3% | MCF7 breast 26.1% | HCT-116 colon 28.3% | HCC-2998 colon 55.5% | KM12 colon 55.4%

COc1ccc(/C=C/C(=O)Nc2cccnc2Nc2ccc(F)cc2)cc1
inactive: BT-549 breast 89.3% | MDA-MB-435 melanoma 94.4% | SW-620 colon 106% | MCF7 breast 88.3% | HCT-116 colon 91.3% | HCC-2998 colon 106% | KM12 colon 107%

Clc1ccc(-c2nc(-c3cccs3)no2)c(Cl)c1
inactive: BT-549 breast 83% | MDA-MB-435 melanoma 111% | SW-620 colon 88.1% | MCF7 breast 29.2% | HCT-116 colon 94.6% | HCC-2998 colon 68% | KM12 colon 99.3%

Cn1cc(-c2nc(-c3c[nH]c4ncc(F)cc34)cs2)c2cccnc21
inactive: BT-549 breast 108% | MDA-MB-435 melanoma 98.2% | SW-620 colon 104% | MCF7 breast 77.9% | HCT-116 colon 101% | HCC-2998 colon 81.6% | KM12 colon 99.3%

CN1CCN(CC(=O)Nc2nc3c(s2)Nc2cc(Cl)c(Cl)cc2NC3=O)CC1
inactive: BT-549 breast 100% | MDA-MB-435 melanoma 107% | SW-620 colon 112% | MCF7 breast 104% | HCT-116 colon 100% | HCC-2998 colon 110% | KM12 colon 102%

Cc1ccccc1-c1cc(Cc2ccccc2O)c(=O)[nH]n1
inactive: BT-549 breast 112% | MDA-MB-435 melanoma 109% | SW-620 colon 116% | MCF7 breast 103% | HCT-116 colon 93.5% | HCC-2998 colon 124% | KM12 colon 98.1%

COc1ccc(-c2nnc(COc3ccc(NC(=O)Nc4cc(C(F)(F)F)cc(C(F)(F)F)c4)cc3F)o2)cc1
inactive: BT-549 breast 15.5% | SW-620 colon 13.6% | HCC-2998 colon 11.5%
active: MDA-MB-435 melanoma 7.29% | MCF7 breast 1.51% | HCT-116 colon 2.49% | KM12 colon 0.401%

O=C(/C=C/c1cc2ccccc2[nH]c1=O)c1ccc(Cl)cc1
inactive: BT-549 breast 29.4% | MCF7 breast 15.2% | HCC-2998 colon 10.2%
active: MDA-MB-435 melanoma 8.38% | SW-620 colon -19.9% | HCT-116 colon 2.8% | KM12 colon -1.06%

O=C(CSc1nnc(Nc2ccccc2)s1)NCCc1ccc(F)cc1
inactive: BT-549 breast 109% | MDA-MB-435 melanoma 101% | SW-620 colon 103% | MCF7 breast 109% | HCT-116 colon 99.8% | HCC-2998 colon 99.3% | KM12 colon 111%

COc1ccccc1[C@H]1c2[nH]c3ccccc3c2C[C@H]2C(=O)N(CCCCCCC(=O)NO)CC(=O)N12
inactive: BT-549 breast 67.8% | MDA-MB-435 melanoma 45.4% | SW-620 colon 15.6% | MCF7 breast 37.7% | HCT-116 colon 18.3% | HCC-2998 colon 38.9% | KM12 colon 77.8%

COc1ccc(C2CC(c3cccc(Nc4ccnc5cc(Cl)ccc45)c3)=NN2C=O)cc1 (stereo not given)
active: MDA-MB-435 melanoma -36% | HCT-116 colon 7.09%
inactive: BT-549 breast 30.9% | SW-620 colon 18.7% | MCF7 breast 22.4% | HCC-2998 colon 35.4% | KM12 colon 23.1%

N#CCNc1ccccc1N
inactive: BT-549 breast 87.2% | MDA-MB-435 melanoma 106% | SW-620 colon 100% | MCF7 breast 88.8% | HCT-116 colon 85.3% | HCC-2998 colon 96.9% | KM12 colon 94%

COc1ccc(/C=C2\NC(=S)NC2=O)cc1
inactive: BT-549 breast 105% | MDA-MB-435 melanoma 110% | SW-620 colon 105% | MCF7 breast 99.9% | HCT-116 colon 99.4% | HCC-2998 colon 117% | KM12 colon 101%

COc1cc(Oc2cc(-c3cccnc3)ccc2NC(=O)Nc2ccc(F)cc2F)cc(OC)c1OC
inactive: BT-549 breast 103% | MDA-MB-435 melanoma 109% | SW-620 colon 104% | MCF7 breast 94.2% | HCT-116 colon 97.8% | HCC-2998 colon 106% | KM12 colon 108%
